pPAFAH FP inh = inhibitors of human plasma PAF acetylhydrolase (pPAFAH); 330,000 compounds, 1.5% hits; Q13093; recombinant pPAFAH, FP-rhodamine probe fluorescence polarization; inhibition, % at 3.39 µM; AID 463082;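 active means inhibition above the mean inhibition across the screen plus 3 SD, cut at about 25% in these data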;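 further: inhibitors block binding of the rhodamine activity-based probe so polarization drops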
DAGLB inhibitor = diacylglycerol lipase beta (human) inhibition. Q8NCG7. HEK293T DAGLB membrane lysate, EnzChek fluorogenic substrate. inhibition, % at 5.17 µM. 340,000 compounds, 0.059% hits; in the data active means inhibition above about 34%
PAFAH1B3 FP inh = inhibitors of human PAFAH1B3. AID 492972. inhibition, % at 3.39 µM. recombinant PAFAH1B3, FP-rhodamine probe, fluorescence polarization. 340,000 compounds, 0.28% hits;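 active means inhibition above the screen-wide average of all tested compounds plus 3 SD, cut at about 25% in these data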
ATG4B inhibitor = blocks human ATG4B protease cleavage of LC3 substrate; Q9Y4P1; ATG4B cleavage of LC3-PLA2, NBD-HPC fluorescence, 1 h; inhibition, % at 8.33 µM; 340,000 compounds, 0.51% hits; AID 504462; in the data active means inhibition above about 40%
Target sequence (Q9Y4P1 whole entry, looked up): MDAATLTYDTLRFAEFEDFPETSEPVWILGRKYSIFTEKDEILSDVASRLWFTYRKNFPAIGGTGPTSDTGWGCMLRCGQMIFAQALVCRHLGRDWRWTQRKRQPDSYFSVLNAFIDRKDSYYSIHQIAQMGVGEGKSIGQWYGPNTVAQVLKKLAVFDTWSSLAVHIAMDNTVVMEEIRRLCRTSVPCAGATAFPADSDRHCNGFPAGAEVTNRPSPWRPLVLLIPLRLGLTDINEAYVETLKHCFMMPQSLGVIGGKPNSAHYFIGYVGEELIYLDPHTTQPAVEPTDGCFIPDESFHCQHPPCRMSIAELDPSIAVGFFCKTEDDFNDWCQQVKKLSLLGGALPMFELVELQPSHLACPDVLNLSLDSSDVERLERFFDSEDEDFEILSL
PAFAH2 inh = inhibitors of human PAFAH2; inhibition, % at 3.39 µM; AID 492956; Q99487; recombinant PAFAH2, FP-rhodamine activity probe, fluorescence polarization; 340,000 compounds, 0.99% hits;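 active means inhibition above the mean over all tested compounds plus 3 SD, cut at about 30% in these data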;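 further: inhibitors block probe labeling of enzyme so polarization drops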
PAFAH1B2 FP inh = inhibitors of human PAFAH1B2; recombinant PAFAH1B2, FP-rhodamine activity probe, fluorescence polarization; inhibition, % at 3.39 µM; 340,000 compounds, 1.2% hits;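 active means inhibition above the mean of all tested compounds plus 3 SD, cut at about 24% in these data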
pPAFAH FP conf = confirmation of human plasma PAF acetylhydrolase (pPAFAH) inhibitors. shares compounds with pPAFAH FP inh. recombinant pPAFAH, FP-Rh probe fluorescence polarization. inhibition, % at 3.39 µM. 2,300 compounds, 72% hits;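 active means mean inhibition of the triplicate above the hit cutoff set for the earlier primary screen, cut at about 25% in these data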
DAGLB inh conf = DAGLB (human) inhibition, confirmation screen; HEK293T DAGLB membrane lysate, EnzChek fluorogenic substrate; inhibition, % at 5.17 µM; shares compounds with DAGLB inhibitor; 190 compounds, 73% hits;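 active means mean inhibition over triplicate wells above a set limit taken from the primary lipase screen, cut at about 34% in these data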
ATG4B conf = ATG4B (human) inhibition, single-dose confirmed; AID 504757; 320 compounds, 92% hits; inhibition, % at 8.33 µM; ATG4B protease fluorescent substrate cleavage assay; shares compounds with ATG4B inhibitor; in the data active means inhibition above about 39%
PLA2 ctr = counter-screen for ATG4B inhibitors: human phospholipase A2 | 1,600 compounds, 66% hits | purified PLA2, NBD-C6-HPC fluorescence, 45 min | inhibition, % at 8.33 µM | shares compounds with ATG4B inhibitor; in the data active means inhibition above about 50%
A number is an active result; i = inactive; nt = no result shown; ! = not active in a repeat. An excerpt weighted towards active compounds, which were near 3% of everything screened.

SMILES	pPAFAH FP inh	DAGLB inhibitor	PAFAH1B3 FP inh	ATG4B inhibitor	PAFAH2 inh	PAFAH1B2 FP inh	pPAFAH FP conf	PLA2 ctr	others
Cc1ccc(S(=O)(=O)NCCC(=O)OCC(=O)Nc2cccc(Cl)c2)cc1	i	i	i	i	i	i	nt	nt
COC(=O)CCC(=O)OC1(C)C(=O)C2=COC(c3ccc(OC)cc3)=CC2=C(Br)C1=O (stereo not drawn)	35.2	nt	nt	51.0	nt	nt	i	56.6
COc1ccc(CCNC(=O)CSc2nnc3ccc(-c4ccccn4)nn23)cc1OC	i	i	i	i	i	i	nt	nt
O=C(NN1C(=O)/C(=C/C=C/c2ccco2)SC1=S)c1ccncc1	72.1	nt	nt	53.6	nt	nt	i	i	ATG4B conf=64.6
COc1ccc(C=NNc2ccc(S(=O)(=O)Nc3ccccc3C(=O)O)cc2[N+](=O)[O-])c(OC)c1	62.9	43.4	29.2	47.8	55.6	34.1	90.9	i	DAGLB inh conf=43.3
Cc1nn(-c2ccccc2)c(Cl)c1/C=N/Nc1ccc(S(=O)(=O)Nc2ccccc2C(=O)O)cc1[N+](=O)[O-]	46.5	i	i	66.5	i	i	78.1	i
COCCn1nnnc1C(c1ccccc1)N1CCN(C(=O)c2ccco2)CC1 (stereo not drawn)	i	i	i	i	i	i	nt	nt
CC(C(=O)Nc1ccc(C(=O)O)c(O)c1)N1C(=O)/C(=C\c2ccco2)SC1=S (stereo not drawn)	38.2	i	i	48.2	i	i	i	i	ATG4B conf=61.7
O=C(O)c1cc(-c2ccco2)nc2ccc(Br)cc12	63.2!	i	i	77.7!	45.0!	i	i	i	ATG4B conf=65.1
NC(=O)c1cccc(N=Cc2cc(Cl)cc(Cl)c2O)c1	nt	i	i	i	i	i	nt	nt
COc1ccc(C(=O)COC(=O)c2ccccc2O)c(OC)c1	i	i	i	i	i	i	nt	nt
COc1ccc(-c2oc3ccccc3c(=O)c2OC(=O)c2ccc(C)cc2)cc1	i	i	i	i	i	i	nt	nt
O=C(O)CN1C(=O)/C(=C\c2cc(Br)ccc2OCc2ccccc2F)SC1=S	52.3	i	i	55.8	31.1	i	67.3	51.4
O=C(O)CN1C(=O)/C(=C\c2cc(Br)ccc2OCc2ccccc2Cl)SC1=S	45.1	i	i	49.8	i	i	74.6	81.1
O=C(Nc1cccc(C(F)(F)F)c1)c1ccc2nc(-c3ccco3)c(-c3ccco3)nc2c1	69.7	i	29.5	47.4	30.8	i	76.7	i
O=C(CN1C(=O)/C(=C/c2ccco2)SC1=S)Nc1ccc(C(=O)O)c(O)c1	41.0	i	i	61.6	i	i	i	i	ATG4B conf=57.4
CCC(C)C(NC(=O)C1CCC(C)CC1)C(=O)Nc1cc(OC)ccc1OC (stereo not drawn)	i	i	i	i	i	i	nt	nt
CCCCCCCCCCCCN1[C@@H](CC(=O)O)c2cc(C(F)(F)F)ccc2S1(=O)=O	43.8	i	i	58.8	i	i	41.4	71.6
Cc1sc(NC(=O)c2ccc(=O)n(C)n2)nc1-c1ccccc1	i	i	i	i	i	i	nt	nt
O=C1c2ccccc2-c2c1cccc2C(=O)N1CCN(C(=O)c2ccco2)CC1	i	i	i	i	i	i	nt	nt
CCn1nc([N+](=O)[O-])c(C(C#N)c2nc3cc(C(F)(F)F)ccc3s2)c(Cl)c1=O (stereo not drawn)	79.6	60.1	i	98.7	41.5	30.9	69.7	101.4	DAGLB inh conf=106.1
Oc1ccc(/C=N/Nc2ccnc3cc(Cl)ccc23)c(O)c1	i	i	i	i	i	i	nt	nt
N#Cc1c(-c2cccc(Br)c2)cc(-c2ccco2)[nH]c1=O	45.3	i	i	nt	i	i	32.2	i
